Source: PubChem (Broad Institute)
CASP6 VEID inh – caspase-6 (human) enzyme inhibition. P55212. purified caspase-6, Z-VEID-R110 cleavage fluorescence. inhibition, % at 12.5 µM. 0.53% of 350,000 active. AID 686996;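 active = mean inhibition across replicates at least about 35%, with every replicate also reaching that limit, limit read from the data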;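 also: 0% = median of neutral control wells and 100% = no fluorescence left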
RAD52 inh – inhibitors of human RAD52 DNA annealing | AID 651710 | P43351 | inhibition, % at 18.7 µM | recombinant RAD52 DNA annealing, FRET fluorescence | 0.46% of 360,000 active;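 active = every replicate showing at least 50% inhibition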
rRNA inh HTS – selective bacterial rRNA inhibition in E. coli | E. coli WT GFP vs humanized-ribosome RFP mutants, fluorescence, 24 h; stronger effect = lower value; DMSO median 0, no signal -100 | GFP signal change (wild-type ribosome), % (concentration not given with the values) | 1.6% of 350,000 active;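 active = significant combined selectivity score with lowered wild-type GFP, culture density cut under 30%, mutant RFP and density less affected; inactive = any of these conditions unmet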
AF4-AF9 inh – inhibitors of human MLL-AF4/AF9 interaction. 0.47% of 350,000 active. inhibition, % at 10 µM. AlphaScreen, biotin-AF4 peptide binding to FLAG-AF9. AID 651704;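 active = every replicate reaching a set inhibition limit, whatever the replicate mean, cut at about 25% in these data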;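 also: 0% = plate neutral control median and 100% = total signal loss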
NSD2 inh – inhibitors of human histone methyltransferase NSD2. NSD2 peptide methylation, AlphaScreen, 120 min. inhibition, % at 12.5 µM. 0.54% of 310,000 active. AID 743445; in the data active = inhibition above about 50%
Active calls of the source: *; · = not tested or not shown. Only some compounds are listed: those with a hit (about 2.5% of all), similar ones and a draw of the others.

SMILES | CASP6 VEID inh | RAD52 inh | rRNA inh HTS | AF4-AF9 inh | NSD2 inh
COc1ccc(C[C@@H]2CCc3cnnn3COC[C@@H](c3ccccc3)NC2=O)cc1 | 0 | -2 | 5 | 1 | ·
CCc1noc(C)c1C(=O)Nc1ccc(C)c(S(=O)(=O)N2CCCCCC2)c1 | 2 | -10 | -2 | -8 | -5
Cc1ccc(OCCn2c(=S)[nH]c3c(N)ncnc32)cc1 | · | -31 | -37* | -1 | -3
O=C(CSc1nccn1-c1ccccc1)NCc1ccc(F)cc1 | 0 | -10 | -5 | 1 | 0
Cc1noc(C)c1NC(=O)N(C)C[C@H]1Oc2ccc(NC(=O)Nc3ccc(F)cc3)cc2CC(=O)N([C@H](C)CO)C[C@@H]1C | 1 | -3 | -2 | -2 | ·
CSCCC(NC(=O)C1CCCC1)c1nnc2ccccn12 (centres undefined) | 2 | -21 | 16 | -1 | -6
CN(C)CC#Cc1ccc([C@@H]2[C@@H](CO)N3CCCCN(C(=O)Nc4ccccc4F)C[C@H]23)cc1 | 3 | 54* | 2 | 4 | ·
O=C(NNC(=O)c1ccccc1O)c1ccc(Br)cc1 | 1 | -11 | -24* | -5 | -2
COc1ccc(-c2cc(C(=O)Nc3ccc(S(=O)(=O)Nc4ncccn4)cc3)c3ccccc3n2)cc1 | -1 | -19 | 11 | -2 | 2
COc1cc(C(=O)Nc2ccc3nc(N4CCN(C)CC4)cc(C)c3c2)cc(OC)c1OC | -30 | 56* | -9 | 12 | 6
CCOc1ccccc1N1CCN(C(=O)c2ccccc2OCc2c(C)noc2C)CC1 | -106 | 1 | -16* | -2 | -7
COc1cccc2cc(C(=O)N3CC(C)OC(C)C3)c(=O)oc12 (centres undefined) | 4 | -13 | 7 | -2 | -1
C[C@@H]1CN(C)C(=O)c2cccc(N)c2O[C@@H]1CN(C)S(C)(=O)=O | · | · | -4 | · | ·
COc1ccccc1NC(=O)N1CC[C@H]2[C@@H]1c1cc(-c3ccccc3)ccc1N(C)[C@H]2CO | 0 | 58* | -5 | -1 | ·
CC1(C(=O)OCC(=O)Nc2nc(-c3ccc(F)c(F)c3)cs2)CC1(Cl)Cl (centres undefined) | -4 | -11 | -28* | -1 | -1
O=C(C[C@@H]1CC[C@H](NC(=O)c2cnccn2)[C@H](CO)O1)NCc1ccccc1F | 3 | -5 | 2 | -1 | ·
O=C(Nc1cccc(Cl)c1)OC1CCCCc2cccnc21 (centres undefined) | 2 | -3 | -24* | -2 | -4
CCn1cc(CCC(=O)NC(C)c2ccccc2)c2ccccc21 (centres undefined) | -1 | -9 | -8 | -2 | 3
O=C(Cc1c(O)c2ccccc2oc1=O)c1ccc(F)cc1 | -1 | -9 | 5 | 47* | 1
CCC(CO)Oc1cc(NC(=O)c2ccc(OC)cc2)c2ncn(C(C)C)c2c1 (centres undefined) | -1 | -2 | -20* | 1 | ·
Cc1ccccc1CN1CCN(C(=O)c2cccc3ccccc23)CC1 | 1 | -5 | -22* | -2 | 15
CC(C)c1ccc2oc(=O)cc(CN3CCCCC3)c2c1 | 0 | -16 | -21* | -3 | -2
CC(C)CC#Cc1ccc([C@@H]2[C@@H](CO)N3C(=O)CN(C(=O)c4ccc5c(c4)OCO5)C[C@H]23)cc1 | · | · | 2 | · | ·
CCn1c(=S)sc2c(=O)n(-c3ccccc3)c(=S)[nH]c21 | 7 | 5 | -30* | 2 | 0
O=C(O)CCc1ccc(S(=O)(=O)Nc2cc(C(F)(F)F)ccc2N2CCCC2)cc1 | 67* | -11 | 2 | 2 | 2
SMILES | CASP6 VEID inh | RAD52 inh | rRNA inh HTS | AF4-AF9 inh | NSD2 inh
Cn1nccc1C(=O)Nc1ccn(C23CC4CC(CC(C4)C2)C3)n1 | · | · | · | · | 0
CCOC(=O)Nc1ccc(C(=O)Oc2ccccc2)c(O)c1 | 2 | -8 | -32* | -4 | 1
C[C@H](CO)N1C[C@H](C)[C@@H](CN(C)S(C)(=O)=O)Oc2ncc(C3=CCCCC3)cc2C1=O | · | · | 3 | · | ·
O=[N+]([O-])c1ccc2c(c1)N([O-])C1(CCCCC1)[N+]2=O | 34 | -5 | · | 5 | 84*
CC(C)C[C@H]1CN(CCCC[C@H]2CNC(=O)C(=O)N2CC2CCCCC2)C(=O)C(=O)N1Cc1ccccc1 | 5 | -2 | -26 | 27* | ·
CCOC(=O)C1=C2c3ccc4ccccc4c3CC(C)(C)N2C(=O)C1=O | 4 | -9 | -29* | 4 | 2
Cc1ccc(-n2c(C3CC3c3ccc(Cl)cc3)n[nH]c2=S)cc1 (centres undefined) | 7 | 8 | -33* | -10 | -1
COc1ccc(CN2CCN(c3nc4ccccc4s3)CC2)cc1 | -9 | -10 | -2 | -4 | ·
Nc1cccnc1Oc1ccc(F)cc1F | 46* | 2 | 6 | -1 | -4
